Most compounds without a hit are left out; they make up all but 1.2% or so of the library.
PfHsp40 rescue: rescue of yeast from PfHsp40 toxicity, primary screen, S. cerevisiae, ATP luminescence; growth rescue, % at 12.5 µM; AID 504582, 2011; actives 0.68% (n = 340,000); S. cerevisiae expressing PfHsp40, growth rescue; in the data active = growth rescue above about 28%, passing the limit was not always enough; inconclusive = no clear call, values can overlap the other calls;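 also: yeast W303a lacking pdr1 and pdr3 grown in galactose medium; growth measured after three days at 30 °C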
Vc quorum ag-1: inducers of Vibrio cholerae quorum light production without autoinducers, primary screen, BH1578 luxS cqsA deficient, single point. V. cholerae BH1578 lux reporter, luminescence, 6 h. activation, % at 18.7 µM. actives 0.16% (n = 350,000); in the data active = activation mostly above about 9.7%, no sharp cut-off; inconclusive = no clear call, values can overlap the other calls; inactive = mostly below about 3.7%
Mtb bLac sens: beta-lactam sensitization of Mtb H37Rv, H37Rv; inhibition, % at 25 µM; M. tuberculosis H37Rv growth with meropenem, percent inhibition; actives 0.27% (n = 330,000); AID 434955, 2010;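 also: growth measured after seven days incubation then overnight dye step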
Sa ugtP lethal: growth inhibition of ugtP-null S. aureus, primary screen, RN4220 ugtP deletion, OD600 | 16 h | growth inhibition, % (test concentration not listed) | actives 0.54% (n = 330,000); in the data active = growth inhibition above about 68%
Sa RN4220 lethal: growth inhibition of S. aureus RN4220, primary screen, OD600; actives 0.33% (n = 330,000); inhibition, % (no concentration beside the values); AID 1259311, 2017; 16 h; in the data active = inhibition above about 85%
Vc quorum ag-2: V. cholerae lux activation without autoinducers – BH1578 luxS cqsA deficient, cherry-pick, plate reader, dose response; shares compounds with Vc quorum ag-1; V. cholerae BH1578 lux reporter, luminescence, 6 h; activation, % at 50 µM; 620 tested, under 10 active
HeLa tox: HeLa cell cytotoxicity, dose response, cytotoxicity control, 24 h, dry powder; 25 tested, under 10 active; activity change, negative = cytotoxicity, % at 35 µM; AID 624140, 2012; HeLa viability, CellTiter-Glo ATP luminescence; shares compounds with Vc quorum ag-1;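 active = signal drop with fitted half-maximal concentration at or below twice the highest valid dose; inconclusive = flat curve with 30 to 70% loss, or poor fit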
Large screens that a line does not name were inactive (follow-up assays come after a bar, where shown). Unless noted, no rule for the calls is given here.

COc1cccc(C2CC=C(C(=O)O)C(c3cccc(Cl)c3)N2S(=O)(=O)c2ccc(C)cc2)c1 (stereo unspecified)	none (no result: PfHsp40 rescue, Vc quorum ag-1, Mtb bLac sens)
Cc1ccc(N(C(C)C(=O)N2CCCCC2)S(C)(=O)=O)cc1C (stereo unspecified)	Vc quorum ag-1 25 | Vc quorum ag-2 inactive
CC(=O)NC(c1cc(Cl)c2cccnc2c1O)C(C)C (stereo unspecified)	none
CCOc1ccc(NCc2ccccc2OCc2cccc(F)c2)cc1	Sa ugtP lethal 92
CCn1c(COc2ccccc2)nnc1SCC(=O)Nc1cc(C)ccc1OC	none (no result: Mtb bLac sens)
CC(C)c1ccc(C(=O)OCC(=O)NC2CCCC2)cc1	Vc quorum ag-1 active | Vc quorum ag-2 inactive
CCC1S/C(=N/N=Cc2cccs2)NC1=O (stereo unspecified)	none (no result: PfHsp40 rescue, Vc quorum ag-1, Mtb bLac sens)
COc1ccc(-c2csc(NC(=O)c3ccccc3F)n2)cc1	none
CC(C)C(=O)Nc1ccc(N2CCN(C(=O)c3cccs3)CC2)cc1	none
CCOC(=O)Cn1nc(C)n(-c2ccc(C(C)C)cc2)c1=O	none | Vc quorum ag-2 inactive
CCCCCCn1cc(C(=O)O)c(=O)c2cc(F)c(N3CCN(C(=O)OCC)CC3)cc21	none
O=C(CN1CCCCC1)NN=Cc1ccc(Cl)cc1Cl	none (no result: PfHsp40 rescue, Vc quorum ag-1, Mtb bLac sens)
CCOC(=O)c1c(NC(=O)COC(=O)Cc2c[nH]c3ccccc23)sc(C(=O)N(C)C)c1C	none | Vc quorum ag-2 inactive
COc1cc(SC)ccc1C(=O)OCC(=O)NC1CCCC1	Vc quorum ag-1 741 | Vc quorum ag-2 inactive
C=CCn1c(=O)c(C(=O)NC(C)c2ccccc2)c(O)c2ccccc21 (stereo unspecified)	Vc quorum ag-1 451 | Vc quorum ag-2 inactive
CC1CCN(c2ccccc2NC(=O)c2cc3ccccc3o2)CC1	Vc quorum ag-1 97 | Vc quorum ag-2 inactive
CC(=NNC(=S)Nc1ccccc1Cl)c1ccccn1	PfHsp40 rescue 200 (no result: Mtb bLac sens, Sa ugtP lethal, Sa RN4220 lethal)
Cc1ccc(CC(=O)NC2CCCC2)cc1	none (no result: PfHsp40 rescue, Vc quorum ag-1, Mtb bLac sens, Sa ugtP lethal, Sa RN4220 lethal) | HeLa tox inactive
COCc1cc(=O)n2[nH]cc(-c3ccccc3)c2n1	none (no result: Mtb bLac sens)
O=C(/C=C/c1ccc(OCCCF)cc1)NCc1ccc(Cl)cc1	Vc quorum ag-1 39 | Vc quorum ag-2 inactive
NS(=O)(=O)c1ccc(NC(=O)NC2CCCCC2)cc1	Vc quorum ag-1 32 (no result: Sa ugtP lethal, Sa RN4220 lethal) | Vc quorum ag-2 inactive
Cc1sc(N)nc1-c1ccc(Oc2ccccc2)cc1	Vc quorum ag-1 46 | Vc quorum ag-2 inactive
Cc1ccc(C)c(NS(=O)(=O)c2ccc3c(c2)NC(=O)CCS3)c1	none
COC(=O)C1=C(c2ccc(F)cc2F)CC2CCC1N2C(=O)NCc1ccc2c(c1)OCO2 (stereo unspecified)	none (no result: PfHsp40 rescue, Vc quorum ag-1, Mtb bLac sens)
Cc1ccc(C(=O)OCC(=O)NC2CCCC2)cc1C	Vc quorum ag-1 active | Vc quorum ag-2 inactive
O=S1(=O)N=C(N(CCO)N=Cc2ccc(Br)cc2)c2ccccc21	none (no result: PfHsp40 rescue, Vc quorum ag-1, Mtb bLac sens)
CCC1=C(OC(=O)N(CC)CC)N2C(=O)OC(=NCC(=O)OC)[C@]2(C)C2C1=CCC1C(=O)N(C)C(=O)C12 (stereo partly specified)	none (no result: PfHsp40 rescue, Vc quorum ag-1, Mtb bLac sens)
CSc1nc(C)cc(OCC(=O)N2CCOCC2)n1	Vc quorum ag-1 32 | Vc quorum ag-2 inactive
O=C(Nc1ccc(NC(=O)c2ccc(Cl)cc2Cl)cc1)c1ccc2c(c1)OCO2	none
Cc1ccc(C)c(N(C(=O)Cn2nnc(-c3cccs3)n2)C(C(=O)NC2CC2)c2ccc(C)o2)c1 (stereo unspecified)	Vc quorum ag-1 829 | Vc quorum ag-2 inactive
O=C(O)CCCNC(=O)C(=Cc1ccccc1F)NC(=O)c1ccccc1	none (no result: PfHsp40 rescue, Vc quorum ag-1, Mtb bLac sens)
Cc1ccccc1NS(=O)(=O)c1ccc2c(c1)NC(=O)CCS2	Sa RN4220 lethal 89
O=C1CC(N2CCCc3ccccc32)C(=O)N1c1ccccc1 (stereo unspecified)	none
COc1cc(S(=O)(=O)NC2CCCCC2)ccc1Cl	PfHsp40 rescue 91
CC(C)(C)NC(=O)C1CCC2C3CCC4NC(=O)C=C[C@]4(C)C3CC[C@]12C (stereo partly specified)	none (no result: PfHsp40 rescue, Vc quorum ag-1, Mtb bLac sens)
O=C(COC(=O)C1CCC1)Nc1ccc(Oc2ccccc2)cc1	none | Vc quorum ag-2 inactive
Cc1cccc(-c2noc(CN(C(=O)C34CC5CC(CC(C5)C3)C4)C(C)C)n2)c1	Vc quorum ag-1 18 | Vc quorum ag-2 inactive
Cc1cc2c(cc1C)CSC(c1c(O)ccc3ccccc13)SC2	PfHsp40 rescue 160
CC(C)COc1ccc(C/C(N)=N/n2cnnc2)cc1	none
COc1ccc(C2C=CCN(C(=O)Nc3ccccc3)CC(=O)N2Cc2ccc(F)cc2)cc1 (stereo unspecified)	none (no result: PfHsp40 rescue, Vc quorum ag-1, Mtb bLac sens)
C[C@@]12C(=O)N(c3ccccc3)C(=O)N1C1c3ccccc3OCC1C2c1ccccc1 (stereo partly specified)	none (no result: PfHsp40 rescue, Vc quorum ag-1, Mtb bLac sens)
Cc1cccc(NC(=O)N2C[C@H]3C[C@@H](C2)c2cccc(=O)n2C3)c1	none
CCn1cc(C(=O)NC2CCCCC2C)c(=O)c2ccc(C)nc21 (stereo unspecified)	Vc quorum ag-1 30 | Vc quorum ag-2 inactive
CCCC(C)NC(=O)Cc1ccccc1 (stereo unspecified)	none
Cc1nn(-c2ccc(Cl)cc2)c(=O)c2ccccc12	none
Cc1cccc(-c2noc(-c3ccccc3C(=O)NCC3CCCO3)n2)c1 (stereo unspecified)	none | Vc quorum ag-2 inactive
O=C(c1cccc(S(=O)(=O)N2CCc3ccccc32)c1)N1CCOCC1	Vc quorum ag-1 288 | Vc quorum ag-2 inactive
CN(C)C(=O)CCSc1nnc(-c2ccco2)o1	Vc quorum ag-1 101 | Vc quorum ag-2 inactive
COc1ccc(C(=O)NC2CCSC2=O)cc1 (stereo unspecified)	none | Vc quorum ag-2 inactive
COc1ccc(S(=O)(=O)NC2CC3CCC2C3)cc1Cl (stereo unspecified)	none
CCC1=NN(C(=O)c2ccccc2Br)C(O)(c2ccc(Br)cc2)C1 (stereo unspecified)	none
COc1ccc2nc(NC(N)=NC(=S)Nc3ccc(C)c(C)c3)nc(C)c2c1	none (no result: PfHsp40 rescue, Vc quorum ag-1, Mtb bLac sens)
CCCCCCCCOC(=O)C(NC(=O)CCC(=O)Nc1ccc(S(N)(=O)=O)cc1)C(O)c1ccccc1 (stereo unspecified)	Vc quorum ag-1 17 | Vc quorum ag-2 inactive
CCOC(=O)NC(=O)C(C#N)=Cc1ccccc1	none (no result: PfHsp40 rescue, Vc quorum ag-1, Mtb bLac sens)
Cc1c(OCc2ccccc2)c(=O)ccn1Cc1ccc(Cl)cc1	none
Cc1cc(O)c(C(C)C)cc1N=Nc1ccccc1C(=O)O	none
CCN(CC)S(=O)(=O)c1cccc(C(=O)OCC(=O)C23CC4CC(CC(C4)C2)C3)c1	none | Vc quorum ag-2 inactive
C/C=C(\C)C(=O)Nc1cccc(C2=NOC3(C2)C[C@@H](C(N)=O)N(C(=O)c2ccccc2C(=O)c2ccccc2)C3)c1 (stereo partly specified)	PfHsp40 rescue 51 (no result: Sa ugtP lethal, Sa RN4220 lethal)
Cc1nn2cnnc2c(C)c1Cc1c(F)cccc1Cl	Vc quorum ag-1 165 | Vc quorum ag-2 inactive
O=C(NCCCN1CCOCC1)C(=O)NN=Cc1ccccc1Cl	none (no result: PfHsp40 rescue, Vc quorum ag-1, Mtb bLac sens)
